Experimental data: PubChem BioAssay (EPA / NIEHS)
Inconclusive results are not listed. Active and inactive are the calls of the source. How the source made its calls, unless noted: active means hit-call score of the fitted dose curve at least 0.9, where 1 is the maximum; inconclusive means response in the unintended direction; inactive means score below 0.9.

Tests used:
[1] = CCTE_Deisenroth_DEVTOX-GLR_legacy_CellCount: (Legacy) Viability Assessment in CCTE's DevTox GLR-Endo Assay, Deisenroth Lab (AID 2284331; active means hit-call score of the fitted dose curve at least 0.9, where 1 is the maximum; inactive means score below 0.9); settings: actives raise or lower the signal
Method in brief: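 Human pluripotent RUES2-GLR cells differentiated 48 h with two 24-h-interval exposures, 10-point 1 nM–200 uM series, 0.2% DMSO. Fixed nuclei counted by high-content imaging (5 fields/well); bidirectional fit vs DMSO, n≥4.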

[2] = test system: SRY-box transcription factor 17 (SOX17) Protein Expression, Deisenroth Lab, SOX17 (gene 64321); assay: CCTE_Deisenroth_DEVTOX-GLR_legacy_Sox17: (Legacy) CCTE's DevTox GLR-Endo Assay Evaluation of SRY-box transcription factor 17 (SOX17) Protein Expression, Deisenroth Lab (AID 2284341; active means hit-call score of the fitted dose curve at least 0.9, where 1 is the maximum; inactive means score below 0.9); settings: actives raise or lower the signal
Method in brief: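 RUES2-GLR human pluripotent cells differentiated toward endoderm for 48 h, dosed twice at 24 h intervals (1 nM–200 uM, 10 points). Imaging gives % SOX17+ cells (intensity >5x BMAD above pluripotent control median); bidirectional fit versus 0.2% DMSO.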

[3] = test system: SRY-box transcription factor 2 (SOX2) Protein Expression, Deisenroth Lab, SOX2 (gene 6657); assay: CCTE_Deisenroth_DEVTOX-GLR_legacy_Sox2: (Legacy) CCTE's DevTox GLR-Endo Assay Evaluation of SRY-box transcription factor 2 (SOX2) Protein Expression, Deisenroth Lab (AID 2284346; active means hit-call score of the fitted dose curve at least 0.9, where 1 is the maximum; inactive means score below 0.9)
Method in brief: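 Read-out: fraction of Sox2+ cells by high-content fluorescence imaging of fixed RUES2-GLR cells after 48 h differentiation with two 24 h-spaced exposures. Positivity cutoff 5x BMAD above endoderm control median; 0.2% DMSO median subtracted.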

[4] = IUF_NPC1_cytotoxicity_72hr: Cytotoxicity Assessment at 72 hours in the Leibniz Research Institute for Environmental Medicine (IUF) Neural Progenitor Cell Proliferation Assay (NPC1) (AID 2284332);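 further: rising LDH signal means more cytotoxicity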
Method in brief: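 Cytotoxicity by LDH membrane-integrity assay on medium supernatants, fluorescence via resazurin reduction, after 3-day single exposure of primary hNPC spheres at 37C, pH 7.2-7.6 with growth factors. Fitted upward against baseline.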

[5] = VALA_TUBIPS_Antagonist_CellCount: Viability Assessment in the VALA Sciences human iPS-derived Endothelial Tubule Formation (TUBIPS) Antagonism Assay (AID 2284335)
[6] = VALA_MIGHUV1_ScratchOnly_WoundArea: VALA Sciences human Umbilical Vein Endothelial Cell Migration (MIGHUV) Assay, Area of Scratch Wound Inhibited Recovery (AID 2284336)
Method in brief: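 Wound area remaining after 24 h recovery imaged by Hoechst nuclear fluorescence in scratched HUVEC cultures, chemicals added within 30 min of scratching across a 6-point series. Gain of signal fitted against 0.1% DMSO; cytochalasin D positive control.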

[7] = VALA_TUBHUV_Agonist_TubuleLength: VALA Sciences human Umbilical Vein Endothelial Tubule Formation (TUBHUV) Agonism Assay (AID 2284337)
Method in brief: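 Tubule length quantified by CD31 immunofluorescence imaging after fixation. HUVEC-HDF co-cultures (1:3) pre-grown 3 days with 10 ng/ml VEGF, then dosed 3 days in VEGF medium; 0.1 % DMSO vehicle baseline.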

[8] = VALA_TUBIPS_Agonist_CellCount: Viability Assessment in the VALA Sciences human iPS-derived Endothelial Tubule Formation (TUBIPS) Agonism Assay (AID 2284338)
[9] = CCTE_Mundy_HCI_iCellGluta_NOG_NeuriteLength: CCTE's Neurite Outgrowth Assay in iCellGluta cells for Neurite Length, Mundy Lab (AID 2284318)
Method in brief: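 Automated high-content imaging of betaIII-tubulin (Alexa Fluor-488) and Hoechst-stained cells gave neurite length, normalized to the DMSO baseline.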

TTR (gene 7276) = assay: CCTE_GLTED_hTTR_0.5uM: CCTE's human Transthyretin (hTTR) Inhibition Assay, with 0.5uM TTR, Great Lakes Toxicology and Ecology Division (GLTED) Lab (AID 2284320; active means hit-call score of the fitted dose curve at least 0.9, where 1 is the maximum; inactive means score below 0.9)
Method in brief: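 Probe (ANSA) displacement from 0.5 uM human transthyretin was followed by fluorescence (ex 380, em 475) after a 2 h incubation with chemical. Activity was scored as signal loss and fitted positively relative to DMSO.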

[10] = CCTE_Mundy_HCI_iCellGluta_NOG_NeuriteCount: CCTE's Neurite Outgrowth Assay in iCellGluta cells for Neurite Count, Mundy Lab (AID 2284342);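 further: chemical exposure about 48 hours starting 2 hours after plating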
SERPINA7 (gene 6906) = assay: CCTE_GLTED_hTBG: CCTE's human Thyroxine-binding Globulin (TBG) Inhibition Assay, Great Lakes Toxicology and Ecology Division (GLTED) Lab (AID 2284343);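 further: active chemicals lower fluorescence versus DMSO baseline by displacing probe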
Method in brief: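 Cell-free displacement of the fluorescent probe ANSA from human thyroxine-binding globulin after 2 h exposure. Read-out at ex 380/em 475 nm; DMSO baseline.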

[11] = Tanguay_ZF_120hpf_MO24: Oregon State University Tanguay Lab 24 Hour Post-fertilization zebrafish Assay for Mortality (AID 2284389; active means hit-call score of the fitted dose curve at least 0.9, where 1 is the maximum; inactive means score below 0.9)
Method in brief: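 Embryo death at 24 hpf was recorded as present or absent in Tropical 5D zebrafish, dechorionated at 4 hpf and dosed statically from 6 hpf (28C, 0.64% DMSO); 5 uM trimethyltin chloride served as positive control.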

[12] = CCTE_Deisenroth_5AR_NBTE_donor: CCTE's 5alpha-reductase NanoBRET Target Engagement Assay […], Deisenroth Lab (AID 2284319; active means hit-call score of the fitted dose curve at least 0.9, where 1 is the maximum; inactive means score below 0.9); settings: actives raise or lower the signal
Method in brief: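 HEK293T cells transiently expressing SRD5A2-NanoLuc, exposed 5 h to chemicals (8 points, 10 nM - 29.9 uM), with testosterone tracer for the final 2 h. Donor luminescence at 460 nm read after Nano-Glo substrate plus extracellular NanoLuc inhibitor; bidirectional fit versus DMSO.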

[13] = CCTE_Deisenroth_5AR_NBTE_acceptor: CCTE's 5alpha-reductase NanoBRET Target Engagement Assay - Autofluorescence Screen, Deisenroth Lab (AID 2284321; active means hit-call score of the fitted dose curve at least 0.9, where 1 is the maximum; inactive means score below 0.9;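 further: compound fluorescence in the acceptor channel under 460 nm excitation flags autofluorescence artifacts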); settings: actives raise or lower the signal
Method in brief: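 Using three independent plate-reader runs, nominal 100 uM chemicals were checked for intrinsic fluorescence (ex 460 nm). DMSO defined the baseline for bidirectional fitting.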

SRD5A2 (gene 6716) = assay: CCTE_Deisenroth_5AR_NBTE_ratio: CCTE's 5alpha-reductase NanoBRET Target Engagement Assay - Ratio, Deisenroth Lab (AID 2284322; active means hit-call score of the fitted dose curve at least 0.9, where 1 is the maximum; inactive means score below 0.9); settings: actives raise or lower the signal
Method in brief: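 HEK293T cells transiently expressing an SRD5A2-NanoLuc fusion (20 h post-transfection) were exposed to test chemical (10 nM - 29.9 uM, 8 points) for 3 h, then testosterone tracer for a further 2 h. Acceptor/donor BRET ratio was fitted bidirectionally against DMSO baseline.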

IYD (gene 389434) = assay: CCTE_GLTED_hIYD: CCTE's human Iodotyrosine Deiodinase (xIYD) Inhibition Assay, Great Lakes Toxicology and Ecology Division (GLTED) Lab (AID 2284317);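 further: cell-free human IYD enzyme made in baculovirus insect cells; iodide freed from monoiodotyrosine measured by cerium arsenite color change at 420 nm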
Method in brief: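 In the IYD assay, iodide released from MIT by insect-cell-expressed human enzyme was quantified after 3 h via Sandell-Kolthoff rate at 420 nm, with plate-wise normalization to MNT and solvent controls.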

[14] = CCTE_Mundy_HCI_iCellGluta_NOG_NeuronCount: CCTE's Neurite Outgrowth Assay in iCellGluta cells for Neuron Count, Mundy Lab (AID 2284340);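 further: cells fixed about 48 h after compound addition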
Method in brief: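 Neuron count read by automated high-content imaging of Hoechst 33342 and betaIII-tubulin/Alexa Fluor-488 labelling in human iPSC glutamatergic neurons. Activity fitted relative to DMSO.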

With `CN(Cc1cnc2nc(N)nc(N)c2n1)c1ccc(C(=O)N[C@@H](CCC(=O)O)C(=O)O)cc1` the AC50 [1] was 0.359 µM (active), the outcome [2] was “inactive” and the AC50 [3] was 0.0109 µM (active).

For `O=C(CCCN1CCC(O)(c2ccc(Cl)cc2)CC1)c1ccc(F)cc1`, the outcome [4] was “inactive”, the outcome [5] was “inactive” and the outcome [6] was “inactive”. The outcome [7] was “inactive” and the outcome [8] was “inactive”.

For `CN(C)CCOC(c1ccccc1)c1ccccc1`, the AC50 [1] was 63.9 µM (active), the AC50 [2] was 58.1 µM (active) and the AC50 [3] was 100 µM (active).

In the case of `O=C(CC(=O)C(F)(F)C(F)(F)C(F)(F)F)c1cccs1`, the outcome [9] was “inactive”, the AC50 (TTR (gene 7276)) was 0.193 µM (active) and the outcome [10] was “inactive”. The AC50 (SERPINA7 (gene 6906)) was 14.1 µM (active) and the outcome [11] was “inactive”.

For `CCCCCCCCCC=CCC1CC(=O)OC1=O` (stereo not given), the AC50 (SERPINA7 (gene 6906)) was 60.7 µM (active).

With `CN(CCO)S(=O)(=O)C(F)(F)C(F)(F)C(F)(F)C(F)(F)C(F)(F)C(F)(F)C(F)(F)C(F)(F)F` the outcome [11] was “inactive”.

For `CCc1ccccc1O`, the outcome [12] was “inactive”, the outcome [13] was “inactive” and the outcome (SRD5A2 (gene 6716)) was “inactive”.

In the case of `NC(=NCCCCCCN=C(N)/N=C(\N)Nc1ccc(Cl)cc1)/N=C(\N)Nc1ccc(Cl)cc1`, the AC50 (IYD (gene 389434)) was 54.7 µM (active), the AC50 [13] was 50 µM (active) and the AC50 (SRD5A2 (gene 6716)) was 81 µM (active).

In the case of `O=P(O)(O)CCC(F)(F)C(F)(F)C(F)(F)C(F)(F)C(F)(F)C(F)(F)F`, the outcome [9] was “inactive”, the AC50 (TTR (gene 7276)) was 6.47 µM (active) and the outcome [14] was “inactive”. For the same compound, the outcome [10] was “inactive” and the outcome [11] was “inactive”.

For `CC(C)c1c(C(=O)Nc2ccccc2)c(-c2ccccc2)c(-c2ccc(F)cc2)n1CC[C@@H](O)C[C@@H](O)CC(=O)O`, the AC50 [9] was 0.0462 µM (active), the outcome [4] was “inactive” and the AC50 [14] was 10.1 µM (active). For the same compound, the AC50 [10] was 0.094 µM (active).

For `CCCCCCc1ccc(N)cc1`, the outcome [12] was “inactive”, the outcome [13] was “inactive” and the AC50 (SRD5A2 (gene 6716)) was 50 µM (active).

With `OCC(F)(F)C(F)(F)C(F)(F)C(F)(F)C(F)(F)C(F)(F)C(F)(F)C(F)(F)C(F)(F)C(F)(F)C(F)(F)F` the outcome [9] was “inactive”, the AC50 [14] was 1.55 µM (active) and the outcome [10] was “inactive”. For the same compound, the outcome [11] was “inactive”.

With `C=CC(=O)OCCC(F)(F)C(F)(F)C(F)(F)C(F)(F)C(F)(F)C(F)(F)C(F)(F)C(F)(F)F` the outcome [9] was “inactive”, the outcome [14] was “inactive” and the outcome [10] was “inactive”. For the same compound, the outcome [11] was “inactive”.

With `Cc1[nH]nc2c1N=C(c1ccccc1Cl)c1cc([N+](=O)[O-])ccc1N2` the AC50 (SERPINA7 (gene 6906)) was 0.482 µM (active).

With `O=C(O)CCC(F)(F)C(F)(F)C(F)(F)C(F)(F)C(F)(F)F` the AC50 (TTR (gene 7276)) was 3.12 µM (active) and the outcome [11] was “inactive”.

For `CCCCc1ccc2ccccc2c1S(=O)(=O)O`, the AC50 (SERPINA7 (gene 6906)) was 22 µM (active).

With `CCCCCCCCCCCCOC(=O)c1cc(O)c(O)c(O)c1` the AC50 (IYD (gene 389434)) was 22.9 µM (active) and the AC50 (SERPINA7 (gene 6906)) was 4.45 µM (active).
